The panel holds about 83,000 compounds, 20% with a hit somewhere; the sample as a whole holds those more often.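 Compound tested at a single concentration for 48 hours in 96-well plates; a percent growth value below 10 was scored as active.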 Unmarked numbers belong to inactive results. Active and inactive are the calls of the source.
Columns and labels:
Experiment in all cases: NCI-60 one-dose screen, 48 h (100 = growth as untreated, 0 = no growth, -100 = all killed)
Conditions in all cases: 10 µM unless noted
DU-145 prostate = tested on: DU-145 prostate
K-562 leukemia = tested on: K-562 leukemia
MALME-3M melanoma = tested on: MALME-3M melanoma
MDA-MB-231 breast = tested on: MDA-MB-231 breast
RXF 393 renal = tested on: RXF 393 renal
SF-268 CNS = tested on: SF-268 CNS
SF-295 CNS = tested on: SF-295 CNS
SF-539 CNS = tested on: SF-539 CNS
UACC-257 melanoma = tested on: UACC-257 melanoma
M14 melanoma = tested on: M14 melanoma
HCT-15 colon = tested on: HCT-15 colon
HT29 colon = tested on: HT29 colon
SNB-75 CNS = tested on: SNB-75 CNS
SNB-19 CNS = tested on: SNB-19 CNS
U251 CNS = tested on: U251 CNS
PC-3 prostate = tested on: PC-3 prostate
SK-MEL-5 melanoma = tested on: SK-MEL-5 melanoma
UACC-62 melanoma = tested on: UACC-62 melanoma
LOX IMVI melanoma = tested on: LOX IMVI melanoma
SK-MEL-28 melanoma = tested on: SK-MEL-28 melanoma

| Compound | growth (DU-145 prostate) | growth (K-562 leukemia) | growth (MALME-3M melanoma) | growth (MDA-MB-231 breast) | growth (RXF 393 renal) | growth (SF-268 CNS) | growth (SF-295 CNS) | growth (SF-539 CNS) | growth (UACC-257 melanoma) | growth (M14 melanoma) | growth (HCT-15 colon) | growth (HT29 colon) | growth (SNB-75 CNS) | growth (SNB-19 CNS) | growth (U251 CNS) | growth (PC-3 prostate) | growth (SK-MEL-5 melanoma) | growth (UACC-62 melanoma) | growth (LOX IMVI melanoma) | growth (SK-MEL-28 melanoma) |
| --- | --- | --- | --- | --- | --- | --- | --- | --- | --- | --- | --- | --- | --- | --- | --- | --- | --- | --- | --- | --- |
| CN1CCN(Cc2ccc(NC(=O)c3cncc(C#Cc4cnc5ccc(NCCO)nn45)c3)cc2C(F)(F)F)CC1 | -2.12% (active) | 5.38% (active) | -69.7% (active) | 1.53% (active) | -74.3% (active) | -40.9% (active) | 16.6% | -74.4% (active) | -6.58% (active) | -70.9% (active) | 33.2% | -28% (active) | -90.5% (active) | 0.946% (active) | -19.6% (active) | 3.35% (active) | -22.2% (active) | -32.7% (active) | -87.8% (active) | -24.4% (active) |
| O=S(=O)(Oc1ccc(-c2cn3ccsc3n2)cc1)c1cccc(C(F)(F)F)c1 | 103% | 96.9% | 91.3% | 101% | 100% | 110% | 98.3% | 101% | 99.6% | 101% | 96.8% | 107% | 102% | 96.4% | 100% | 97.9% | 98.3% | 81.3% | 112% | 99.6% |
| CCN(CC)c1ccc(/C=N/NC(=O)c2ccc(NS(C)(=O)=O)cc2)c(O)c1 | 31.3% | 14.2% | 4.46% (active) | 38.4% | -9.12% (active) | 22.7% | 9.79% (active) | 7.08% (active) | -6.91% (active) | 0.206% (active) | 20.1% | 27.4% | 48.1% | 34.7% | 23.8% | 31.7% | 0.13% (active) | 0.285% (active) | 0.336% (active) | 23% |
| CC(=O)c1c([Si](C)(C)C)c2cc(C#N)ccn2c1C(=O)c1ccc(Br)cc1 | 99.9% | 82.4% | 92.9% | 85.4% | 78.5% | 79.1% | 90.9% | 95.5% | 101% | 97.4% | 85.1% | 67.8% | 95.1% | 86.9% | 93.2% | 76% | 91.2% | 74.9% | 99.6% | 92.1% |
| C=C(C)[C@@H]1CC[C@]2(COCCCNCCCN)CC[C@]3(C)[C@H](CC[C@@H]4[C@@]5(C)CC[C@H](O)C(C)(C)[C@@H]5CC[C@]43C)[C@@H]12 | -80.8% (active) | -9.9% (active) | -83.8% (active) | -86.3% (active) | -90.9% (active) | -57.9% (active) | -85.2% (active) | -96.2% (active) | -0.281% (active) | -90.3% (active) | -78% (active) | -62.6% (active) | -86.6% (active) | -91% (active) | -73.4% (active) | -74.4% (active) | -63.5% (active) | -89.6% (active) | -80.7% (active) | -92.8% (active) |
| CC(Nc1ncnc2ccc(-c3cnc4cnccn34)cc12)c1ccccc1 (stereo not given) | 37.4% | 48.3% | 58% | 64.3% | 46.6% | 67.7% | 50.5% | 66% | 75.4% | 77.8% | 67.7% | 71.1% | 80.9% | 56.8% | 76.1% | 63.8% | 18.1% | 53.9% | 58.1% | 78.7% |
| O=S(=O)(NCCCNc1nccc(-c2[nH]c(-c3ccccc3)nc2-c2ccc(F)c(O)c2)n1)c1ccc(C(F)(F)F)cc1 | 79.9% | 9.88% (active) | -5.99% (active) | 67.1% | 24.5% | 54% | 31.3% | 31.1% | 24.6% | 3.88% (active) | 38.1% | 94.9% | -0.845% (active) | 43.2% | 33.5% | 40.8% | -0.786% (active) | 2.32% (active) | 46.3% | 30.1% |
| CN1CCN(Cc2ccc(/C=N/Nc3ccnc4cc(Cl)ccc34)cc2)CC1 | 75.1% | 4.76% (active) | 94.5% | 71.5% | 74.6% | 99.8% | 90% | 64.7% | 111% | 96.9% | 38.2% | 42.5% | 99% | 98.2% | 84.6% | 75.8% | 94.3% | 104% | 15.3% | 98% |
| CC(C)(C)c1cc(NC(=O)Nc2ccc(-c3cn4c5c(sc4n3)CCc3c[nH]cc3-5)cc2)no1 | 32.6% | 1.04% (active) | 0.464% (active) | 30.3% | -24.4% (active) | 32.7% | -56.5% (active) | -4.46% (active) | 32.3% | 6.95% (active) | 5% (active) | -66% (active) | -12.9% (active) | 21.7% | -14.6% (active) | 21.9% | 19.1% | 49.9% | -22.5% (active) | 23.1% |
| Cc1csc(/N=C(N)/N=C(\N)c2cccnc2)n1 | 96.8% | 42.4% | 60.7% | 86.9% | 89.7% | 77.2% | 48.4% | 79.5% | 95.5% | 51.6% | 42.7% | 59% | 41.7% | 69.4% | 76.5% | 69.2% | 80.3% | 40.2% | 74.7% | 65.3% |
| CCCNNC(=O)c1ccc(-c2ccc(NC(=O)CCCCCCC(=O)N[C@H](C(=O)N3C[C@H](O)C[C@H]3C(=O)N[C@@H](C)c3ccc(-c4scnc4C)cc3)C(C)(C)C)cc2)cc1 | 32.4% | 15.5% | 32% | 24.1% | -33% (active) | 46.3% | 46.8% | 27.3% | 23.6% | 39.8% | 97.5% | 5.44% (active) | 55.1% | 28.6% | 17.1% | 37.2% | -0.921% (active) | -5.46% (active) | -41.8% (active) | 23.9% |
| CCCCCCOC(=O)c1cc(-c2ccc(F)cc2)nc2ccccc12 | 105% | 101% | 97.1% | 85.6% | 96.8% | 96.1% | 98% | 99.9% | 99.1% | 96.9% | 94.8% | 96.3% | 69.9% | 92.6% | 101% | 94.2% | 99.7% | 79% | 91.3% | 107% |
| COc1cc(-c2nc(-c3ccccc3)[nH]c2-c2ccnc(NCCCNS(=O)(=O)c3ccc(C)cc3)n2)ccc1F | 86.7% | 58.9% | 100% | 91.7% | 82.7% | 80.2% | 99.6% | 89.4% | 99.7% | 77.7% | 62.9% | 69.5% | 105% | 104% | 88.6% | 55% | 84.4% | 97.5% | 83.4% | 101% |
| C#C[C@]1(O)CC[C@H]2[C@@H]3CC=C4c5sc(N(C)c6ccccc6)nc5CC[C@]4(C)[C@H]3CC[C@@]21C | 95.4% | 2.88% (active) | 110% | 98.6% | 75.8% | 88% | 68.8% | 48.7% | 90.8% | 54.3% | 27.8% | -3.51% (active) | 99.8% | 91.3% | 60.6% | 59.1% | 87.3% | 77% | 67.8% | 76.9% |
| CCOC(=O)c1c(NC(=O)c2cccc(C(F)(F)F)c2)sc2c1CCC(=O)C2 | 94.8% | 5.25% (active) | 58.3% | 55.2% | 25.6% | 27.7% | 24.3% | -9.48% (active) | 82.2% | 42.7% | 18.9% | 65.4% | 31.6% | 21.4% | 3.77% (active) | 3.56% (active) | 38% | 30.9% | 9.07% (active) | 89.2% |
